PubChem BioAssay (Tox21)
Where “and” joins values, the source holds several entries; their conditions need not be identical. Equal values may be shown once. Records with an inconclusive call do not appear. Entries that show only a call come without a potency. Where a structure was tested more than once in an assay, its records may differ in their call. Calls of active or inactive are those of the source. Unless noted, calls follow the shape of the dose curve; as a rule, active = well fitted cell-killing curve with a large enough effect in the repeat runs; inconclusive = weak or mixed curves; inactive = flat fitted curve, though single readings scatter.

Biological target: Androgen receptor (Homo sapiens) (UniProt P10275)
Sequence (P10275 whole entry, looked up): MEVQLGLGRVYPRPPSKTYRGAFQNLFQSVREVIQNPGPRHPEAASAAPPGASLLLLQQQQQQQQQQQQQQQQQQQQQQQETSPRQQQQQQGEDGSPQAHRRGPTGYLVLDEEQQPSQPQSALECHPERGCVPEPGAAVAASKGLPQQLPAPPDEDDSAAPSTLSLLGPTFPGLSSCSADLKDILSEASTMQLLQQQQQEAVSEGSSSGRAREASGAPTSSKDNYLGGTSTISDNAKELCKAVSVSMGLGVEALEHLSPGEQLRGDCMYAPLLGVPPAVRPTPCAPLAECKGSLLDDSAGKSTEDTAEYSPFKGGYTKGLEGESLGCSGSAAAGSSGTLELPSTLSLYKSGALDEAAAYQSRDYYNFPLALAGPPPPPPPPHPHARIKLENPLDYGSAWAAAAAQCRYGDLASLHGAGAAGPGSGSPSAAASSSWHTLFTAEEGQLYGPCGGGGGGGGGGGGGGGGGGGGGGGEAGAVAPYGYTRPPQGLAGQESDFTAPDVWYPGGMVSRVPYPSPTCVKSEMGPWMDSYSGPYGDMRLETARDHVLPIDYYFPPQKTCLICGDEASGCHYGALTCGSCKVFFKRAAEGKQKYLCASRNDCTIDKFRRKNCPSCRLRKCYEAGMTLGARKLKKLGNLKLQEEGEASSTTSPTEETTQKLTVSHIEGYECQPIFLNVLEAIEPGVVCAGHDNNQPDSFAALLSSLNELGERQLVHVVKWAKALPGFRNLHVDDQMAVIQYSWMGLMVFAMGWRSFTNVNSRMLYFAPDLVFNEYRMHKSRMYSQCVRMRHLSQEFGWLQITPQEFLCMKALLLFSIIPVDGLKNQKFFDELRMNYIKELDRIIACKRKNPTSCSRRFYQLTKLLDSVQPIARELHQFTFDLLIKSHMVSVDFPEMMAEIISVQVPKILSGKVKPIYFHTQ
Test: qHTS assay to identify small molecule agonists of the androgen receptor (AR) signaling pathway in the presence of an antagonist (AID 1259381; calls by dose curve; also: nearly all actives have a fitted effect of over 15% in size)
Conditions: MDA-kb2 MMTV-luciferase, AR agonist + nilutamide, 16 h; series mostly up to 92.4 µM
How it was run: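 MDA-kb2 cells carrying MMTV-luciferase (AR/GR responsive), 3,000 cells/well, co-treated with 3.0 uM nilutamide final. Compounds at 15 concentrations, 16 hr at 37C without CO2. Luciferase luminescence read after 30 min with ONE-Glo.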
For `COc1ccc2c(c1)c(CC(=O)O)c(C)n2C(=O)c1ccc(Cl)cc1`, the Potency was “inactive”. With `CN(C)C(=O)Nc1ccc(Cl)c(Cl)c1` the Potency was “inactive”. For `CCCCOC(=O)c1ccc(O)cc1`, the Potency was “inactive”. In the case of `CCOc1ccc(NC(C)=O)cc1`, the Potency is reported as “inactive”. For `CCCCC1(COC(=O)CCC(=O)O)C(=O)N(c2ccccc2)N(c2ccccc2)C1=O`, the Potency was “inactive”. For `CN(C)CCOC(c1ccccc1)c1ccccc1`, the Potency was “inactive”. With `CCCCCCc1ccc(O)cc1O` the Potency was “inactive”.

System: not listed separately
Test: qHTS assay to identify small molecule antagonists of the estrogen receptor beta (ER-beta) signaling pathway - cell viability counter screen (AID 1259382); also: nearly all actives have a fitted effect of over 55% in size; also: potency is read from the fitted curve at half-maximal effect
Conditions: ER-beta-UAS-bla HEK293T viability, CellTiter-Glo luminescence, 16 h; series mostly up to 92.4 µM
How it was run: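 ER-beta-UAS-bla HEK293T cells in 2% charcoal-stripped FBS medium, treated with compound plus 1 nM 17-beta-estradiol for 16 h at 37C. Viability read by CellTiter-Glo luminescence after 30 min at room temperature in the same wells.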
For `COc1ccc(C(Cl)=C(c2ccc(OC)cc2)c2ccc(OC)cc2)cc1`, the Potency was “inactive”. For `NS(=O)(=O)c1cc2c(cc1Cl)NCNS2(=O)=O`, the Potency was “inactive”. With `COc1ccc2c(c1)c(CC(=O)O)c(C)n2C(=O)c1ccc(Cl)cc1` the Potency was “inactive”. In the case of `O=c1[nH]cnc2c1ncn2[C@H]1CC[C@@H](CO)O1`, the Potency is reported as “inactive”. With `Cc1ncc([N+](=O)[O-])n1CCO` the Potency was “inactive”. With `CCc1nc(N)nc(N)c1-c1ccc(Cl)cc1` the Potency was “inactive”. With `CN(C)C(=O)Nc1ccc(Cl)c(Cl)c1` the Potency was “inactive”. With `CCCCOC(=O)c1ccc(O)cc1` the Potency was “inactive”. With `CC12CCC(CC1)C(C)(C)O2` the Potency was “inactive”. With `CCOc1ccc(NC(C)=O)cc1` the Potency was “inactive”. In the case of `CCCCC1(COC(=O)CCC(=O)O)C(=O)N(c2ccccc2)N(c2ccccc2)C1=O`, the Potency is reported as “inactive”. With `CCCc1cc(=O)[nH]c(=S)[nH]1` the Potency was “inactive”. For `CCOC(N)=O`, the Potency was “inactive”. With `CCN(CC)C(=O)c1cccc(C)c1` the Potency was “inactive”. In the case of `CCCCCCCC(=O)OCC(COC(=O)CCCCCCC)OC(=O)CCCCCCC`, the Potency is reported as “inactive”. In the case of `O=C1OC2(c3ccccc31)c1cc(Br)c(O)c(Br)c1Oc1c2cc(Br)c(O)c1Br`, the Potency is reported as “inactive”. For `NC(=O)c1cccnc1`, the Potency was “inactive”. In the case of `CN1[C@@H]2CC(OC(=O)[C@H](CO)c3ccccc3)C[C@H]1[C@@H]1O[C@@H]12` (stereo partly specified), the Potency is reported as “inactive”. In the case of `CN(C)CCOC(c1ccccc1)c1ccccc1`, the Potency is reported as “inactive”. For `CC(=O)CCC(=O)O`, the Potency was “inactive”. With `Cc1c(C(=O)O)c(O)cc2c1C(=O)c1c(O)c([C@@H]3O[C@H](CO)[C@@H](O)[C@H](O)[C@H]3O)c(O)c(O)c1C2=O` the Potency was “inactive”. With `CN1CCc2cccc3c2[C@H]1Cc1ccc(O)c(O)c1-3` the Potency was 30.9 µM (active) and 20.4 µM (active) and inactive. For `CCCCCCCCCCCCCCCC[N+](C)(C)Cc1ccccc1`, the Potency was 35.5 µM (active) and 17.5 µM (active) and 10.6 µM (active). With `C=CCc1ccc(O)c(OC)c1` the Potency was “inactive”. For `NC(CO)(CO)CO`, the Potency was “inactive”. In the case of `CS(=O)(=O)OCCCCOS(C)(=O)=O`, the Potency is reported as “inactive”. For `O=S1(=O)OC(c2ccc(O)cc2)(c2ccc(O)cc2)c2ccccc21`, the Potency was “inactive”. For `CC(C)C(=O)Nc1ccc([N+](=O)[O-])c(C(F)(F)F)c1`, the Potency was “inactive”. With `CCCCCCc1ccc(O)cc1O` the Potency was 48.7 µM (active) and inactive.
